From PubChem BioAssay AID1159580 (chemical genetic matrix, 2015)
Hit rate of the full screen: of about 5,500 compounds, about 2,000 (36%) were called active. About 18% were inconclusive and are not listed. Cut-off read from the data, not from the text of the source: active = normalized growth mostly below about 0.91 (no sharp cut-off); inconclusive = no clear call, values can overlap the other calls; inactive = mostly above about 0.92. Some of the results follow.

Assay: chemical genetic growth profiling, strain panel (AID 1159580);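 note: tested at 20 µM; growth read once vehicle control cultures reached saturation at 30 °C; 1 = growth at the plate median or of vehicle wells; lower values mean less growth of the strain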
Conditions: growth OD

Measured: normalized growth

O=C(O)c1cc2cc(Cl)ccc2[nH]1
inactive: S. cerevisiae deletion strains, locus YJR075W, strain HOC1, stronger effect = lower value 1.05 | S. cerevisiae deletion strains, locus YKL009W, strain mrt4, stronger effect = lower value 1.01 | S. cerevisiae deletion strains, locus YKL068W, stronger effect = lower value 0.98 | S. cerevisiae deletion strains, locus YKL085W, strain MDH1 (second series), stronger effect = lower value 1.02 | S. cerevisiae deletion strains, locus YKL085W, strain MDH1, stronger effect = lower value 1.02 | S. cerevisiae deletion strains, locus YKL160W, strain elf1, stronger effect = lower value 1 | S. cerevisiae deletion strains, locus YKL190W, strain CNB1, stronger effect = lower value 1.01 | S. cerevisiae deletion strains, locus YKR001C, strain vps1, stronger effect = lower value 0.984 | S. cerevisiae deletion strains, locus YKR026C, strain gcn3, stronger effect = lower value 0.963 | S. cerevisiae deletion strains, locus YKR091W, strain srl3, stronger effect = lower value 0.994 | S. cerevisiae deletion strains, locus YLL001W, strain dnm1, stronger effect = lower value 0.966 | S. cerevisiae deletion strains, locus YLL026W, stronger effect = lower value 0.98 | S. cerevisiae deletion strains, locus YLL041C, strain sdh2, stronger effect = lower value 0.988 | S. cerevisiae deletion strains, locus YLR027C, strain aat2, stronger effect = lower value 0.992 | S. cerevisiae deletion strains, locus YLR039C, strain RIC1, stronger effect = lower value 1.04 | S. cerevisiae deletion strains, locus YLR058C, strain SHM2, stronger effect = lower value 1.01 | S. cerevisiae deletion strains, locus YLR102C, strain apc9, stronger effect = lower value 0.98 | S. cerevisiae deletion strains, locus YLR113W, strain HOG1, stronger effect = lower value 0.944 | S. cerevisiae deletion strains, locus YLR221C, strain rsa3, stronger effect = lower value 0.991 | S. cerevisiae deletion strains, locus YLR258W, strain gsy2, stronger effect = lower value 0.989 | S. cerevisiae deletion strains, locus YLR262C, strain YPT6 (second series), stronger effect = lower value 0.994 | S. cerevisiae deletion strains, locus YLR262C, strain YPT6, stronger effect = lower value 1.06 | S. cerevisiae deletion strains, locus YLR268W, strain sec22, stronger effect = lower value 1 | S. cerevisiae deletion strains, locus YLR320W, strain mms22, stronger effect = lower value 0.987 | S. cerevisiae deletion strains, locus YLR330W, strain CHS5, stronger effect = lower value 1 | S. cerevisiae deletion strains, locus YLR342W, strain FKS1 (second series), stronger effect = lower value 1.01 | S. cerevisiae deletion strains, locus YLR342W, strain FKS1, stronger effect = lower value 0.991 | S. cerevisiae deletion strains, locus YLR357W, strain rsc2, stronger effect = lower value 0.953 | S. cerevisiae deletion strains, locus YLR370C, strain arc18, stronger effect = lower value 0.981 | S. cerevisiae deletion strains, locus YLR371W, strain rom2, stronger effect = lower value 0.98 | S. cerevisiae deletion strains, locus YLR384C, strain iki3, stronger effect = lower value 0.986 | S. cerevisiae deletion strains, locus YLR418C, strain cdc73, stronger effect = lower value 0.991 | S. cerevisiae deletion strains, locus YML016C, strain PPZ1, stronger effect = lower value 1 | S. cerevisiae deletion strains, locus YML032C, strain rad52, stronger effect = lower value 0.977 | S. cerevisiae deletion strains, locus YML120C, strain ndi1, stronger effect = lower value 0.984 | S. cerevisiae deletion strains, locus YML124C, strain tub3, stronger effect = lower value 0.987 | S. cerevisiae deletion strains, locus YMR058W, strain fet3, stronger effect = lower value 0.985 | S. cerevisiae deletion strains, locus YMR078C, strain ctf18, stronger effect = lower value 0.977 | S. cerevisiae deletion strains, locus YMR125W, strain sto1, stronger effect = lower value 0.959 | S. cerevisiae deletion strains, locus YMR129W, stronger effect = lower value 0.993 | S. cerevisiae deletion strains, locus YMR205C, strain PFK2, stronger effect = lower value 0.956 | S. cerevisiae deletion strains, locus YMR223W, strain ubp8, stronger effect = lower value 0.983 | S. cerevisiae deletion strains, locus YMR231W, strain pep5, stronger effect = lower value 0.989 | S. cerevisiae deletion strains, locus YMR263W, strain SAP30, stronger effect = lower value 1.02 | S. cerevisiae deletion strains, locus YMR307W, strain GAS1, stronger effect = lower value 1.02 | S. cerevisiae deletion strains, locus YNL067W, strain RPL9B, stronger effect = lower value 1.03 | S. cerevisiae deletion strains, locus YNL071W, strain lat1, stronger effect = lower value 0.994 | S. cerevisiae deletion strains, locus YNL128W, strain TEP1, stronger effect = lower value 1.03 | S. cerevisiae deletion strains, locus YNL153C, strain GIM3, stronger effect = lower value 1.03 | S. cerevisiae deletion strains, locus YNL183C, strain NPR1, stronger effect = lower value 0.866 | S. cerevisiae deletion strains, locus YNL209W, strain ssb2, stronger effect = lower value 0.991 | S. cerevisiae deletion strains, locus YNL233W, strain BNI4, stronger effect = lower value 1.01 | S. cerevisiae deletion strains, locus YNL248C, strain rpa49, stronger effect = lower value 0.991 | S. cerevisiae deletion strains, locus YNL250W, strain rad50, stronger effect = lower value 0.971 | S. cerevisiae deletion strains, locus YNL271C, strain bni1, stronger effect = lower value 0.969 | S. cerevisiae deletion strains, locus YNL298W, strain CLA4, stronger effect = lower value 0.978 | S. cerevisiae deletion strains, locus YNL307C, strain MCK1, stronger effect = lower value 0.979 | S. cerevisiae deletion strains, locus YNL322C, strain KRE1 (second series), stronger effect = lower value 0.984 | S. cerevisiae deletion strains, locus YNL322C, strain KRE1, stronger effect = lower value 1.01 | S. cerevisiae deletion strains, locus YNR049C, strain mso1, stronger effect = lower value 0.983 | S. cerevisiae deletion strains, locus YNR052C, strain pop2, stronger effect = lower value 0.989 | S. cerevisiae deletion strains, locus YOL006C, strain TOP1, stronger effect = lower value 1.05 | S. cerevisiae deletion strains, locus YOL012C, strain htz1 0.817 | S. cerevisiae deletion strains, locus YOL147C, strain pex11, stronger effect = lower value 0.981 | S. cerevisiae deletion strains, locus YOR001W, strain rrp6, stronger effect = lower value 1.01 | S. cerevisiae deletion strains, locus YOR061W, strain CKA2, stronger effect = lower value 1.01 | S. cerevisiae deletion strains, locus YOR069W, strain VPS5, stronger effect = lower value 0.996 | S. cerevisiae deletion strains, locus YOR070C, strain gyp1, stronger effect = lower value 0.986 | S. cerevisiae deletion strains, locus YOR080W, strain dia2, stronger effect = lower value 0.981 | S. cerevisiae deletion strains, locus YOR083W, strain WHI5, stronger effect = lower value 1 | S. cerevisiae deletion strains, locus YOR106W, strain vam3, stronger effect = lower value 0.999 | S. cerevisiae deletion strains, locus YOR136W, strain idh2, stronger effect = lower value 0.992 | S. cerevisiae deletion strains, locus YOR144C, strain elg1, stronger effect = lower value 0.989 | S. cerevisiae deletion strains, locus YOR184W, strain ser1, stronger effect = lower value 0.967 | S. cerevisiae deletion strains, locus YOR231W, strain MKK1, stronger effect = lower value 0.926 | S. cerevisiae deletion strains, locus YOR265W, strain rbl2, stronger effect = lower value 0.99 | S. cerevisiae deletion strains, locus YOR270C, strain vph1, stronger effect = lower value 0.984 | S. cerevisiae deletion strains, locus YOR290C, strain snf2, stronger effect = lower value 0.992 | S. cerevisiae deletion strains, locus YOR316C, strain cot1, stronger effect = lower value 0.983 | S. cerevisiae deletion strains, locus YPL051W, strain arl3, stronger effect = lower value 0.991 | S. cerevisiae deletion strains, locus YPL055C, strain LGE1, stronger effect = lower value 1.06 | S. cerevisiae deletion strains, locus YPL078C, strain atp4, stronger effect = lower value 0.997 | S. cerevisiae deletion strains, locus YPL106C, strain sse1, stronger effect = lower value 0.966 | S. cerevisiae deletion strains, locus YPL240C, strain hsp82, stronger effect = lower value 0.998 | S. cerevisiae deletion strains, locus YPL241C, strain CIN2, stronger effect = lower value 1.01 | S. cerevisiae deletion strains, locus YPL256C, strain CLN2, stronger effect = lower value 0.935 | S. cerevisiae deletion strains, locus YPR119W, strain clb2, stronger effect = lower value 0.983 | S. cerevisiae deletion strains, locus YPR141C, strain kar3, stronger effect = lower value 0.976 | S. cerevisiae deletion strains, locus YPR163C, strain tif3, stronger effect = lower value 0.991 | S. cerevisiae deletion strains, locus YPR167C, strain met16, stronger effect = lower value 0.986 | S. cerevisiae deletion strains, strain wtn01, stronger effect = lower value 0.992 | S. cerevisiae strains, strain wild type, stronger effect = lower value 1.01
